Results from publication PMC5540273 (PLoS ONE, 2017).
Like-named read-outs stand apart in the source and are kept apart here.

Tests used:
VRK2 = details: concentration: 1 μM, replicates: in singlicate; n = 1
WEE1 = details: concentration: 1 μM, replicates: in singlicate; n = 1
WEE2 = details: concentration: 1 μM, replicates: in singlicate; n = 1
WNK1 = details: concentration: 1 μM, replicates: in singlicate; n = 1
WNK2 = details: concentration: 1 μM, replicates: in singlicate; n = 1
WNK3 = details: concentration: 1 μM, replicates: in singlicate; n = 1
WNK4 = details: concentration: 1 μM, replicates: in singlicate; n = 1
YANK1 = test system: T1, YANK1; details: concentration: 1 μM, replicates: in singlicate; n = 1
T1 construct: gene STK32A

YANK2 = test system: T2, YANK2; details: concentration: 1 μM, replicates: in singlicate; n = 1
T2 construct: gene STK32B

YANK3 = test system: T3, YANK3; details: concentration: 1 μM, replicates: in singlicate; n = 1
T3 construct: gene STK32C

YES = test system: T4, YES; details: concentration: 1 μM, replicates: in singlicate; n = 1
T4 construct: gene YES1

YSK1 = test system: T5, YSK1; details: concentration: 1 μM, replicates: in singlicate; n = 1
T5 construct: gene STK25

YSK4 = test system: T6, YSK4; details: concentration: 1 μM, replicates: in singlicate; n = 1
T6 construct: gene MAP3K19

ZAK = details: concentration: 1 μM, replicates: in singlicate; n = 1
ZAP70 = details: concentration: 1 μM, replicates: in singlicate; n = 1
p38-alpha = test system: T7, p38-alpha; details: n = 1
T7 construct: gene MAPK14

p38-beta = test system: T8, p38-beta; details: concentration: 1 μM, replicates: in singlicate; n = 1
T8 construct: gene MAPK11

p38-delta = details: concentration: 1 μM, replicates: in singlicate; n = 1
p38-gamma = test system: T9, p38-gamma; details: concentration: 1 μM, replicates: in singlicate; n = 1
T9 construct: gene MAPK12

[1] = concentration: 1 μM, replicates: in singlicate
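Further: KINOMEscan kinase panel screen.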

| SMILES | %Inh (VRK2) | %Inh (WEE1) | %Inh (WEE2) | %Inh (WNK1) | %Inh (WNK2) | %Inh (WNK3) | %Inh (WNK4) | %Inh (YANK1) | %Inh (YANK2) | %Inh (YANK3) | %Inh (YES) | %Inh (YSK1) | %Inh (YSK4) | %Inh (ZAK) | %Inh (ZAP70) | %Inh (p38-alpha; [1]) | %Inh (p38-beta) | %Inh (p38-delta) | %Inh (p38-gamma) | %Inh (p38-alpha; 1 µM) |
| --- | --- | --- | --- | --- | --- | --- | --- | --- | --- | --- | --- | --- | --- | --- | --- | --- | --- | --- | --- | --- |
| O=C(O)COc1ncnc2cc(-c3ccc4[nH]ncc4c3)sc12 | 8% | 0% | 6% | 7% | 32% | 1% | 23% | 12% | 4% | 14% | 0% | 0% | 83% | 6% | 14% | 20% | 16% | 32% | 21% |  |
| Cl.Oc1ccc(-c2nc(-c3ccccc3)[nH]c2-c2ccncc2)cc1 [SB-428218] | 64% | 64% | 8% | 0% | 0% | 0% | 60% | 8% | 0% | 21% | 17% | 4% | 13% | 10% | 0% | 63% | 0% | 43% | 0% |  |
| CC(=O)Nc1nc2cnc(Nc3cc(NC(=O)c4cccc(CCC#N)c4)ccc3C)nc2s1 | 0% | 0% | 0% | 0% | 22% | 0% | 11% | 15% | 9% | 34% | 3% | 0% | 19% | 0% | 0% | 77% | 17% | 16% | 32% |  |
| Nc1nc(-c2nccs2)c(-c2ccnc3ccccc23)s1 [GW693542] | 0% | 22% | 9% | 20% | 28% | 35% | 28% | 9% | 3% | 0% | 17% | 10% | 28% | 39% | 0% | 0% | 0% | 22% | 30% |  |
| Cc1nnc(-c2ccc3occ(-c4ccc(S(C)=O)cc4)c3c2)[nH]1 (stereo not shown) | 0% | 0% | 32% | 0% | 19% | 0% | 0% | 0% | 0% | 0% | 0% | 0% | 44% | 8% | 0% | 13% | 0% | 3% | 9% |  |
| Cl.O=C(Nc1cccc(-c2nn3ncccc3c2-c2ccnc(Nc3cccnc3)n2)c1)c1c(F)cccc1F [GSK312879] | 10% | 0% | 0% | 13% | 7% | 10% | 0% | 7% | 10% | 32% | 73% | 0% | 32% | 28% | 0% | 3% | 6% | 24% | 0% |  |
| COc1cccc(NC(=O)NC2CCN(c3ccnc(Nc4ccc(F)cc4)n3)C2)c1 (stereo not shown) [GSK1379721] | 0% | 6% | 0% | 5% | 8% | 33% | 2% | 0% | 0% | 0% | 0% | 10% | 3% | 42% | 0% | 4% | 0% | 35% | 2% |  |
| COc1ccccc1CNC(=O)c1cc(C(=O)c2ccccc2C)c[nH]1 [GSK364507] | 0% | 9% | 12% | 10% | 12% | 25% | 32% | 10% | 0% | 23% | 16% | 0% | 28% | 24% | 13% |  | 0% | 39% | 0% | 93.3% |
| COc1cc2ncn(-c3cc(OCC4CCCO4)c(C(N)=O)s3)c2cc1OC (stereo not shown) [GSK204607] | 19% | 9% | 3% | 0% | 8% | 12% | 35% | 9% | 0% | 0% | 12% | 22% | 53% | 6% | 0% | 0% | 0% | 37% | 0% |  |
| COc1ccc(C2=C(Nc3cccc(C(=O)O)c3)C(=O)NC2=O)cc1 [SB-390765] | 0% | 0% | 16% | 49% | 15% | 23% | 24% | 0% | 0% | 0% | 11% | 0% | 0% | 13% | 0% | 4% | 6% | 2% | 29% |  |
| CC(C)(C)c1ccc(C(=O)Nc2cn3cc(Cl)ccc3n2)cc1 | 0% | 0% | 0% | 0% | 0% | 0% | 0% | 0% | 0% | 3% | 0% | 0% | 5% | 0% | 4% | 0% | 0% | 39% | 10% |  |
| CC(C)(C)c1ccc(C(=O)Nc2cn3cc(-c4cccnc4)ccc3n2)cc1 | 0% | 0% | 0% | 0% | 36% | 0% | 26% | 3% | 0% | 20% | 10% | 1% | 66% | 19% | 0% | 1% | 30% | 46% | 21% |  |
| O=C(Nc1n[nH]c2nc(-c3nccs3)c(Br)cc12)C1CC1 [SB-742251] | 0% | 16% | 7% | 23% | 2% | 35% | 51% | 6% | 0% | 7% | 16% | 9% | 95.4% | 7% | 0% | 0% | 0% | 20% | 0% |  |
| Cc1csc(-c2nc(Nc3ccncc3)c3ccccc3n2)n1 [GW869640] | 20% | 1% | 12% | 37% | 0% | 33% | 13% | 2% | 3% | 43% | 0% | 0% | 38% | 17% | 18% | 14% | 12% | 0% | 39% |  |
| O=C(Nc1n[nH]c2cc(-c3cccc(F)c3F)ccc12)C1CC1 [SB-733894] | 0% | 0% | 0% | 0% | 0% | 0% | 0% | 0% | 0% | 0% | 0% | 0% | 74% | 0% | 60% | 0% | 2% | 0% | 24% |  |
| NC(=O)c1nnc2ccccc2c1N | 4% | 9% | 20% | 8% | 0% | 0% | 9% | 23% | 0% | 0% | 0% | 2% | 88% | 0% | 0% | 71% | 0% | 0% | 43% |  |
| CS(=O)(=O)c1ccc(-c2c(-c3ncn[nH]3)sc(N3CCOCC3)c2C#N)cc1 | 0% | 0% | 10% | 0% | 11% | 0% | 0% | 27% | 0% | 16% | 13% | 0% | 18% | 0% | 0% | 6% | 11% | 34% | 33% |  |
| O=C(Nc1n[nH]c2nc(-c3nccs3)c(Br)cc12)C1CCCC1 [SB-742609] | 34% | 0% | 1% | 10% | 0% | 19% | 0% | 4% | 0% | 28% | 10% | 5% | 62% | 9% | 0% | 0% | 0% | 47% | 0% |  |
| Cc1ccc(NC(=O)Nc2cc(C(C)(C)C)nn2-c2ccccc2)cc1 [GSK1014915] | 0% | 0% | 7% | 9% | 0% | 13% | 25% | 13% | 5% | 7% | 9% | 0% | 19% | 26% | 0% | 99.7% | 87% | 54% | 50% |  |
| Cc1cccc(-c2nc(Nc3ccncc3)c3ccccc3n2)n1 [GW855857] | 0% | 23% | 8% | 0% | 0% | 0% | 0% | 0% | 0% | 0% | 0% | 0% | 0% | 4% | 0% | 16% | 1% | 0% | 24% |  |
| COc1cc2ncnc(Nc3ccc4nc(-c5ccccc5)[nH]c4c3)c2cc1OC.Cl [GW282450] | 0% | 0% | 0% | 10% | 16% | 6% | 0% | 2% | 0% | 9% | 5% | 6% | 35% | 0% | 0% | 1% | 0% | 36% | 0% |  |
| Fc1cccc(COc2nnc(-c3ccc4c(c3)CCO4)o2)c1 | 0% | 0% | 19% | 0% | 0% | 0% | 0% | 0% | 0% | 19% | 0% | 0% | 31% | 0% | 0% | 15% | 0% | 4% | 0% |  |
| CCn1c(-c2cccnc2O)nc2cnccc21 [SB-736715] | 77% | 0% | 84% | 0% | 24% | 0% | 0% | 0% | 0% | 0% | 0% | 0% | 0% | 0% | 0% | 0% | 0% | 8% | 0% |  |
| Cl.NC(=O)c1cccc(Nc2nccc(Nc3ccc(Oc4cccc(Cl)c4)c(Cl)c3)n2)c1 [GW659008] | 0% | 0% | 12% | 0% | 0% | 15% | 0% | 3% | 2% | 28% | 54% | 0% | 0% | 53% | 0% | 8% | 0% | 38% | 0% |  |
| CN(C)CCN(C)C(=O)c1cc(-c2ccncc2)c(-c2ccc(Cl)c(O)c2)o1.Cl.Cl [SB-710397] | 24% | 0% | 5% | 15% | 0% | 38% | 47% | 49% | 71% | 35% | 0% | 0% | 57% | 41% | 35% | 82% | 0% | 51% | 29% |  |
| COC(=O)c1c(-c2ccccc2)c2cc(C(=O)O)ccc2c(=O)n1Cc1ccccc1 | 0% | 0% | 0% | 0% | 0% | 0% | 3% | 0% | 3% | 2% | 0% | 0% | 0% | 0% | 31% | 24% | 19% | 21% | 0% |  |
| Cc1cccc(-c2cc(Nc3ccncc3)c3ccccc3n2)n1 [GSK223675] | 0% | 20% | 0% | 4% | 0% | 1% | 0% | 2% | 0% | 0% | 0% | 8% | 13% | 82% | 0% | 12% | 0% | 42% | 22% |  |
| COC(=O)c1c(-c2ccccc2)c2cc(OC)ccc2c(=O)n1Cc1ccccc1 | 0% | 0% | 9% | 0% | 0% | 0% | 0% | 0% | 4% | 0% | 0% | 1% | 0% | 20% | 0% | 36% | 7% | 42% | 0% |  |
